# Unmarked numbers belong to inactive results. Records with an inconclusive call do not appear. Activity calls are given as the source filed them. Unless noted, calls follow the shape of the dose curve; as a rule, active = well fitted cell-killing curve with a large enough effect; inconclusive = small, poorly fitted or top-dose-only effect, or effect the other way; inactive = no such curve, though single readings can be large or run the other way.
# Experiment: Quantitative High-Throughput drug screen in 47 multiple myeloma cell lines against the NCATS MIPE library collection: KMS11_JCRBsus cell viability assay (AID 1919873); also: nearly all actives have a fitted effect of over 50% in size; also: potency is read from the fitted curve at half-maximal effect
# Details: KMS11 myeloma viability, CellTiter-Glo ATP luminescence, 48 h; series mostly up to 45.8 µM
# How it was run: (§1)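 Myeloma cells (500/well) treated with MIPE 4.0 compounds for 48 h at 37 °C, 5% CO2. Viability read as ATP via CellTiter-Glo luminescence after 5 min at RT; DMSO-only wells = 100%, media-only = 0% viability.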
row,Compound,Potency
1,COc1ccc2cc(-c3nc(-c4ccc(S(C)=O)cc4)[nH]c3-c3ccncc3)ccc2c1 (centres undefined),23.5 µM (active)
2,COc1cc(NC(=O)c2ccc(-c3ccc(Cl)cc3)o2)cc(OC)c1,inactive
3,CCOC1OC(=O)C[C@H]1NC(=O)[C@@H]1CCCN1C(=O)[C@@H](NC(=O)c1ccc(N)c(Cl)c1)C(C)(C)C (some centres undefined),inactive
4,Nc1ncnc2c1ncn2[C@@H]1O[C@H](CO)C[C@@H]1O,37.2 µM (active)
5,CC=CCC=CCCC(=O)[C@H]1O[C@@H]1C(N)=O,20.9 µM (active)
6,CC(C)C(=O)Oc1ccc(CO)cc1[C@H](CCN(C(C)C)C(C)C)c1ccccc1,inactive
7,Cc1ccc([C@@H]2O[C@H](CO)[C@@H](O)[C@H](O)[C@@H]2O)cc1Cc1ccc(-c2ccc(F)cc2)s1,23.5 µM (active)
8,CN(C)c1cc(NC(=O)CNC(C)(C)C)c(O)c2c1C[C@@H]1C[C@H]3[C@H](N(C)C)C(=O)C(C(N)=O)=C(O)[C@@]3(O)C(=O)C1=C2O,inactive
9,C[N+](C)(C)CC(=O)O,inactive
10,O=C(NC1CCOCC1)c1ccc(-c2cc(-c3cn[nH]c3-c3ccccn3)ccn2)cc1,inactive
11,Nc1ncnc2c1ncn2[C@@H]1O[C@@H](CO)[C@H](O)[C@H]1O,inactive
12,C[C@H](NC(=O)c1sccc1OCc1ccc(Cl)cc1)c1ccccc1,7.43 µM (active)
13,COc1cccc(-c2cc(=O)c3ccccc3o2)c1N,inactive
14,O=C(NCc1ccccc1)c1csc(Nc2ccncn2)n1,26.4 µM (active)
15,Clc1cc(Cl)cc(CNc2ncncc2-c2ccc3c(c2)OCO3)c1,16.6 µM (active)
16,NC1CCC(Nc2nc(Nc3ccc(C(=O)N4CCCCC4)cc3)c3ncn(-c4cccc(F)c4)c3n2)CC1 (centres undefined),inactive
17,Cc1cnc(C(=O)O)c[n+]1[O-],inactive
18,Cc1cc(OCCCc2c(C(=O)O)n(Cc3cccnc3)c3c(-c4c(COc5ccc(N6CCN([S+](C)(=O)[O-])CC6)cc5)nn(C)c4C)cccc23)cc(C)c1Cl,23.5 µM (active)
19,CCOC(CN1C(=O)[C@](CC(=O)Nc2ccc(C)cc2)(NC(=O)Nc2ccc(C)cc2)c2ccccc21)OCC,26.4 µM (active)

# Experiment: Quantitative High-Throughput drug screen in 47 multiple myeloma cell lines against the NCATS MIPE library collection: KMS28BM_JCRB cell viability assay (AID 1919874); also: nearly all actives have a fitted effect of over 35% in size; also: potency is read from the fitted curve at half-maximal effect
# Details: CellTiter-Glo ATP, 48 h; series mostly up to 45.8 µM
# How it was run: as §1
row,Compound,Potency
1,CS(=O)(=O)N(Cc1ccco1)CC(O)Cn1c2ccccc2c2ccccc21 (centres undefined),26.4 µM (active)
2,Cc1ccn(-c2ccc(-c3ncco3)cc2)c(=O)c1-c1ccc2nc(N)ncc2c1,inactive
3,COc1ccc(Cc2ccc(NC(N)=O)cc2)cc1-c1cccc(Cl)c1,13.2 µM (active)
4,COc1cc(NC(=O)c2ccc(-c3ccc(Cl)cc3)o2)cc(OC)c1,inactive
5,CCOC1OC(=O)C[C@H]1NC(=O)[C@@H]1CCCN1C(=O)[C@@H](NC(=O)c1ccc(N)c(Cl)c1)C(C)(C)C (some centres undefined),inactive
6,CC=CCC=CCCC(=O)[C@H]1O[C@@H]1C(N)=O,14.8 µM (active)
7,CC(C)C(=O)Oc1ccc(CO)cc1[C@H](CCN(C(C)C)C(C)C)c1ccccc1,inactive
8,CN(C)c1cc(NC(=O)CNC(C)(C)C)c(O)c2c1C[C@@H]1C[C@H]3[C@H](N(C)C)C(=O)C(C(N)=O)=C(O)[C@@]3(O)C(=O)C1=C2O,inactive
9,C[N+](C)(C)CC(=O)O,inactive
10,O=C(O)C=Cc1ccc(O)c(O)c1,inactive
11,O=C(NC1CCOCC1)c1ccc(-c2cc(-c3cn[nH]c3-c3ccccn3)ccn2)cc1,inactive
12,CCC(=O)NC[C@H](Cc1ccc(OCCc2nc(-c3ccccc3)oc2C)cc1)NC(C)=CC(=O)c1ccc(C(F)(F)F)cc1,inactive
13,O=c1ccn([C@@H]2O[C@H](CO)[C@H](O)[C@H]2O)c(=O)[nH]1,inactive
14,CC(C)(C)NC(=O)Nc1cccc(Nc2ncc(F)c(NC(C)(C)CO)n2)c1,inactive
15,CCCCCNC(=O)N1CCC(CN(Cc2ccc(Cl)cc2)Cc2ccc([N+](=O)[O-])s2)C1 (centres undefined),18.7 µM (active)
16,O=C(NCc1ccccc1)c1csc(Nc2ccncn2)n1,18.7 µM (active)
17,CO[C@@H](C(=O)N1Cc2[nH]nc(NC(=O)c3ccc(N4CCN(C)CC4)cc3)c2C1)c1ccccc1,1.66 µM (active)
18,NC1CCC(Nc2nc(Nc3ccc(C(=O)N4CCCCC4)cc3)c3ncn(-c4cccc(F)c4)c3n2)CC1 (centres undefined),inactive
19,Cc1c(NC(=O)c2ccc(C(C)(C)C)cc2)cccc1-c1cn(C)c(=O)c(Nc2ccc(C(=O)N3CCOCC3)cc2)n1,18.7 µM (active)
20,Cc1cnc(C(=O)O)c[n+]1[O-],inactive
21,Cc1cc(OCCCc2c(C(=O)O)n(Cc3cccnc3)c3c(-c4c(COc5ccc(N6CCN([S+](C)(=O)[O-])CC6)cc5)nn(C)c4C)cccc23)cc(C)c1Cl,23.5 µM (active)

# Experiment: qHTS drug screen for cell cycle checkpoint inhibitors in PARPi-resistant BRCA-mutant ovarian cancer cell lines. (AID 1963452; calls by dose curve)
# Details: PEO1/OlaR viability, CellTiter-Glo luminescence, 96 h; stronger effect = lower value
# How it was run: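 PEO1, PEO4 and PEO1/OlaR ovarian cancer cells, 600 per well, exposed 96 h at 37C to a dilution series. Viability read by CellTiter-Glo luminescence, normalized to DMSO and empty wells; activity summarized as Z-AUC.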
row,Compound,Z-AUC
1,Cc1ccn(-c2ccc(-c3ncco3)cc2)c(=O)c1-c1ccc2nc(N)ncc2c1,1.02
2,Oc1ccc(C2=Cc3ccc(O)cc3OC2)cc1,-0.664
3,COc1ccc(Cc2ccc(NC(N)=O)cc2)cc1-c1cccc(Cl)c1,0.65
4,COc1ccc2cc(-c3nc(-c4ccc(S(C)=O)cc4)[nH]c3-c3ccncc3)ccc2c1 (centres undefined),-0.0857
5,COc1cc(NC(=O)c2ccc(-c3ccc(Cl)cc3)o2)cc(OC)c1,-0.479
6,CN[C@@H](C)C(=O)N[C@H]1CN(C(=O)CC(C)C)CC[C@H]2CC[C@@H](C(=O)NC(c3ccccc3)c3ccccc3)N2C1=O,0.77
7,C[C@H](NC(=O)c1sccc1OCc1ccc(Cl)cc1)c1ccccc1,0.368
8,O=C(O)C(O)Cc1ccc(O)c(O)c1 (centres undefined),0.82
9,N#CC1(c2ccc(NC(=O)c3cccnc3NCc3ccncc3)cc2)CCCC1,1.21
10,CC(C)(C)NC(=O)Nc1cccc(Nc2ncc(F)c(NC(C)(C)CO)n2)c1,-0.707
11,CCCCCNC(=O)N1CCC(CN(Cc2ccc(Cl)cc2)Cc2ccc([N+](=O)[O-])s2)C1 (centres undefined),-0.865
12,COc1cccc(-c2cc(=O)c3ccccc3o2)c1N,-0.672
13,O=C(NCc1ccccc1)c1csc(Nc2ccncn2)n1,-0.615
14,Clc1cc(Cl)cc(CNc2ncncc2-c2ccc3c(c2)OCO3)c1,0.335
15,CO[C@@H](C(=O)N1Cc2[nH]nc(NC(=O)c3ccc(N4CCN(C)CC4)cc3)c2C1)c1ccccc1,-0.0482
16,Cc1c(NC(=O)c2ccc(C(C)(C)C)cc2)cccc1-c1cn(C)c(=O)c(Nc2ccc(C(=O)N3CCOCC3)cc2)n1,1.16
17,Cc1cnc(C(=O)O)c[n+]1[O-],-0.768
18,NC(=O)c1cnc(-c2ccc(C3(N)CCC3)cc2)c(-c2ccccc2)c1,0.0998
19,CCOC(CN1C(=O)[C@](CC(=O)Nc2ccc(C)cc2)(NC(=O)Nc2ccc(C)cc2)c2ccccc21)OCC,1.21

# Reference: PubChem BioAssay (NCATS)
